Sampled rows, rich in hits. Any-hit rate of the full collection: about 1.4%.
NS1 inh: influenza NS1 inhibition; Potency, µM (highest dose often 46.1 µM), inactives show top-dose activity, positive = more growth; 270,000 compounds, 0.4% hits; calls by dose curve; also: actives are rising curves; nearly all actives have a fitted effect of over 50% in size
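Growth recovery, yeast-based: influenza A NS1 expressed in S. cerevisiae causes slow growth, and suppressors are detected by OD600. The parent strain without NS1 is used as positive control.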
AmpC detergent: blocks E. coli AmpC beta-lactamase in detergent assay; AmpC hydrolysis of nitrocefin, absorbance 480 nm, 0.01% Triton; 370,000 compounds, 0.041% hits; P00811; AID 485294; Potency, µM (series often up to 114 µM), without a hit: top-dose activity change, negative = inhibition, usual class: inhibitors;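 also: 0% = no-compound wells and -100% = no-enzyme wells; nearly all actives have a fitted effect of over 25% in size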
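AmpC (5.3 nM in the dispensed reagent) in 20 mM phosphate pH 7.0 with 0.01% (detergent screen) or 0.0001% Triton X-100 was preincubated with compounds for 15 min at room temperature. Nitrocefin was then added from an 800 uM solution, and hydrolysis was followed at 480 nm.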
Giardia FBPA inh-1: Giardia lamblia aldolase inhibition; A8B2U2; purified Giardia FBPA; Potency, µM (top dose mostly 59.6 µM), inactives show at the top dose activity, negative = inhibition, hits mostly inhibitors; 290,000 compounds, 0.71% hits; AID 2451; also: % is scaled to controls: 0 for no effect and ±100 for the full control effect; nearly all actives have a fitted effect of over 55% in size
Target sequence (A8B2U2 whole entry, looked up): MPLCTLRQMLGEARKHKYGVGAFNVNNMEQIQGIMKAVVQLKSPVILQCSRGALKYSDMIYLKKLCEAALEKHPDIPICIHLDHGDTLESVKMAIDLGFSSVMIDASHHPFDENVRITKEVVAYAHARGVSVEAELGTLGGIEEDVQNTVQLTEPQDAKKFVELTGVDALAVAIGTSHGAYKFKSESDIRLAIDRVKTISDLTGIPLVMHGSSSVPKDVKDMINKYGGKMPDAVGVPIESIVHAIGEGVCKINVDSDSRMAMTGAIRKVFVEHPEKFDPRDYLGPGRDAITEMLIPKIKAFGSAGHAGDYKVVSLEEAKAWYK
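Giardia FBPA (40 nM reagent) was preincubated 10 min at RT with compound (up to 57.5 uM final), then substrate plus GAPDH/TPI/NAD/arsenate coupling system with diaphorase/resazurin was added; resorufin fluorescence (525/598 nm) was read after 20 min.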
SARS PLpro yeast: blocks SARS-CoV papain-like protease in a yeast assay; S. cerevisiae expressing SARS-CoV PLpro, growth rescue; Potency, µM (series often up to 32.9 µM), for the others: at the highest dose activity, positive = growth rescue, hits mostly activators; 330,000 compounds, 0.19% hits; AID 485353; calls by dose curve; also: 0% is about no effect; nearly all actives have a fitted effect of over 55% in size
AmpC inh no detg: blocks E. coli AmpC beta-lactamase in detergent-free assay. 330,000 compounds, 0.52% hits. Potency, µM (highest dose often 57.1 µM), without a hit: top-dose activity change, negative = inhibition, hits mostly inhibitors. AID 485341. AmpC nitrocefin hydrolysis, absorbance 480 nm, 0.0001% Triton. P00811;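 also: plate controls were no compound for no effect and no enzyme for full effect; nearly all actives have a fitted effect of over 20% in size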
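20 mM phosphate pH 7.0 + 0.01% (detergent screen) or 0.0001% Triton X-100; 5.3 nM AmpC reagent; cpd preinc 15 min RT; nitrocefin (800 uM stock) to start; A480 q20 s × 4 min; Activity was normalised to no-enzyme and no-compound control wells.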
Giardia growth: Giardia lamblia growth inhibition | Potency, µM (titrated, usually from 57.5 µM), for inactives: at the highest dose activity change, negative = inhibition, hits mostly inhibitors | shares compounds with Giardia FBPA inh-1 | Giardia lamblia trophozoite growth inhibition | AID 2785 | 1,500 compounds, 5% hits;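 also: trophozoites exposed to compound for 48 h at 37 °C; % is scaled to controls: 0 for no effect and ±100 for the full control effect; nearly all actives have a fitted effect of over 70% in size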
Mammal cell tox: toxic to mammalian cells in Giardia aldolase counter-screen | shares compounds with Giardia FBPA inh-1 | mammalian cell viability counter-screen, qHTS | Potency, µM (series often up to 57.5 µM), without a hit: at the top dose viability change, negative = toxicity, hits mostly inhibitors | 1,500 compounds, 4% hits | AID 2786;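 also: Chinese hamster ovary cells used as mammalian cytotoxicity surrogate; viability measured as cellular ATP by luminescence; compound exposure lasted 48 h before reading; % is scaled to controls: 0 for no effect and ±100 for the full control effect; nearly all actives have a fitted effect of over 60% in size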
Giardia FBPA inh-2: confirmation of Giardia fructose-bisphosphate aldolase inhibitors. shares compounds with Giardia FBPA inh-1. Potency, µM (titrated, usually from 57.5 µM), for inactives: at the top dose activity change, negative = inhibition, actives largely listed as inhibitors. 1,500 compounds, 5% hits. purified Giardia aldolase enzyme activity, qHTS; also: % is scaled to controls: 0 for no effect and ±100 for the full control effect; nearly all actives have a fitted effect of over 45% in size
Rabbit aldolase: selectivity test for Giardia aldolase inhibitors: rabbit aldolase; shares compounds with Giardia FBPA inh-1; Rabbit muscle FBPA enzyme inhibition, selectivity counter-screen; Potency, µM (top dose mostly 57.5 µM), without a hit: at the highest dose activity, negative = inhibition, hits mostly inhibitors; 1,500 compounds, 4% hits; AID 2794; also: % is scaled to controls: 0 for no effect and ±100 for the full control effect; nearly all actives have a fitted effect of over 60% in size
Target sequence (P00883 whole entry, looked up): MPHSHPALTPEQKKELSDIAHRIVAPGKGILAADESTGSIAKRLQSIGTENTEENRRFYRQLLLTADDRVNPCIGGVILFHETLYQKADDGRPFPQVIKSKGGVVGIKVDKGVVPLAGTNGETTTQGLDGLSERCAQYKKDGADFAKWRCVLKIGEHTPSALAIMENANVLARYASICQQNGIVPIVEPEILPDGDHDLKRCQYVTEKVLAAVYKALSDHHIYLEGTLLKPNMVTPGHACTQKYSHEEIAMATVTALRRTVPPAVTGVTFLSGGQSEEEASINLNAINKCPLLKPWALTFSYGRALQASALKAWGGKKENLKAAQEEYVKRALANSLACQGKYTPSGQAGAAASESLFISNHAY
GAPDH counter: counter-screen for Giardia aldolase inhibitors: GAPDH coupling enzyme; shares compounds with Giardia FBPA inh-1; GAPDH coupling enzyme counterscreen, biochemical, qHTS; Potency, µM (series often up to 57.5 µM), for inactives: top-dose activity change, negative = inhibition, hits mostly inhibitors; 1,500 compounds, 6% hits; AID 2795; also: % is scaled to controls: 0 for no effect and ±100 for the full control effect; nearly all actives have a fitted effect of over 55% in size
* marks the source's active call; other numbers are inactive results; ? = inconclusive; / = not tested or not shown; [ ] = dose if it differs, or a comment. Unless noted, calls follow the shape of the dose curve; as a rule, active = well fitted curve in the direction sought with a large enough effect; inconclusive = small, poorly fitted or top-dose-only effect, or another doubt; inactive = no such curve, though single readings can be large; an effect the other way counts as inactive or inconclusive. Potency is read from the fitted curve at half-maximal effect.

SMILES	NS1 inh	AmpC detergent	Giardia FBPA inh-1	SARS PLpro yeast	AmpC inh no detg	Giardia growth	Mammal cell tox	Giardia FBPA inh-2	Rabbit aldolase	GAPDH counter
CCC1(C)Cc2ccccc2-c2nc(NN)[nH]c(=O)c21 (stereo not given)	?	10%	22µM*	-3%	-48%	23%	2%	1%	-23%	-27%
O=C(NC(=S)N1CCN(Cc2ccccc2)CC1)c1cccnc1	2%	0%	18µM*	1%	-10%	?	12%	2%	3%	8%
COC(=O)c1ccccc1NC(=S)N(Cc1ccc2c(c1)OCO2)Cc1cc2ccc(C)cc2[nH]c1=O	?	-4%	-3%	21%	?	/	/	/	/	/
Cc1ccc2nc(NC(=O)C3CCN(S(=O)(=O)c4cccs4)CC3)sc2c1	-31%	6%	-2%	-19%	-22%	/	/	/	/	/
Cc1nc(N)sc1-c1csc(Nc2cccc(C(=O)O)c2)n1	30%	-11%	18µM*	3%	-28%	-23%	6%	?	32µM*	32µM*
CCOC(=O)CCc1c(C)nc(-n2[nH]c(C)c(CCO)c2=O)[nH]c1=O	/	9%	14µM*	-2%	2%	5%[10.4 µM]	0%	-4%	5%	-1%
CC(C)N(C(=S)NCc1ccccc1)c1ccccc1	/	-14%	-8%	6%	-12%	/	/	/	/	/
CCCCC/C=C\C/C=C\C/C=C\C/C=C\CCCCOC(CO)CO	/	/	-16%	/	/	/	/	/	/	/
COc1cccc(/C=N/NC(=O)C(=O)N2CCCCCC2)c1O	-10%	-4%	/	6%	-11%	/	/	/	/	/
CCN(CC(=O)Nc1ccc(NC(C)=O)cc1)CC(=O)Nc1ccc(Cl)c(Cl)c1	2%	?	7.9µM*	-1%	1%	-6%[10.4 µM]	-6%	7%	5%	5%
COc1cc(CNn2cn[nH]c2=S)ccc1OCC(=O)NC(C)(C)C	21%	?	10µM*	0%	-12%	?	-1%	3%	-1%	13%
CC(=O)/C(=N\Nc1ccc(C)cc1)Sc1nncn1C	4%	?	3.5µM*	20%	-56%	-5%[38.3 µM]	-1%	-2%	-2%	-21%
Cn1c2ccccc2c2cc(/C=N/NC(=O)c3cc(O)ccc3O)ccc21	10%	-1%	25µM*	-6%	-57%	-10%	1%	?	-7%	-29%
CCOC(=O)Cc1csc(NC(=S)NC(=O)c2cc(OC)c(OC)c(OC)c2)n1	0%	0%	20µM*	-1%	21%	-27%	-7%	-11%	-3%	2%
O=C(CC(NCc1ccccn1)C(=O)O)Nc1ccccc1Cl (stereo not given)	/	?	6.3µM*	1%	-16%[11.4 µM]	?	9%	12%	3%	-1%
COc1ccccc1C(=O)c1nc2ccccc2n1C	3%	4%	-7%	0%	-12%	/	/	/	/	/
O=C(O)CC(Cn1[nH]nnc1=S)c1ccccc1 (stereo not given)	1%	-8%	16µM*	-4%	-17%	66%	-9%	-12%	4%	7%
O=C(O)Cc1sc(Nc2ccc(Cl)cc2)nc1-c1cccs1	/	-2%	18µM*	-3%	-42%[11.4 µM]	15%	-5%	3%	9%	2%
N#C/C(=C(\O)c1cc(Cl)sc1Cl)c1nc2ccccc2[nH]1	11%	?	25µM*	12%	-36%	11%	1%	-19%	3%	?
Cc1cc(NS(=O)(=O)c2ccc(NC(=O)C(C)Oc3ccccc3Cl)cc2)no1 (stereo not given)	/	?	/	2%	-22%	/	/	/	/	/
Cc1ccccc1-n1c(-c2ccc(=O)[nH]n2)n[nH]c1=S	6%	5%	6.3µM*	0%	-19%	16%	-2%	0%	11%	-4%
COc1cc([N+](=O)[O-])cc(/C=N/NC(=O)c2ccc(NC(=O)c3ccc(C)cc3)cc2)c1O	6%	3%	10%	0%	-26%	/	/	/	/	/
C/C(=N\NC(=O)c1ccc(Cl)c(Cl)c1)c1ccccn1	-13%	-7%	?	2%	-13%	-3%[38.3 µM]	2.9µM*	1%	-4%	1%
COc1ccc(C(=O)NC(=S)Nc2ccc(N3CCCC3)cc2)cc1	/	?	3%	-1%	-20%	/	/	/	/	/
COC(=O)/C=C1\S/C(=N\N=C\CC(=O)OC)NC1=O	7%	10%	16µM*	-6%	-37%	19%	14%	-6%	3%	-11%
SMILES	NS1 inh	AmpC detergent	Giardia FBPA inh-1	SARS PLpro yeast	AmpC inh no detg	Giardia growth	Mammal cell tox	Giardia FBPA inh-2	Rabbit aldolase	GAPDH counter
COc1cccc(-c2cc(C(=O)Nc3nc4ccccc4s3)c3ccccc3n2)c1	26%	?	1%	-1%	-21%	/	/	/	/	/
CCCCn1cc(C(C)(C)C)c(C#N)c1NC(C)=O	-1%	-9%	-2%	-2%	3%	/	/	/	/	/
Brc1ccccc1OCCN1CCOCC1	14%	-13%	28µM*	3%	0%	31%	0%	1%	-7%	7%
CCN1CCN(Cc2nc3c(c(=O)[nH]c(=O)n3C)n2Cc2ccccc2Cl)CC1	1%	?	-1%	-25%	-21%	/	/	/	/	/
CCOc1ccc(CNC(=O)c2ccc(CS(=O)Cc3ccc(Cl)cc3)o2)cc1 (stereo not given)	/	13%	/	/	/	/	/	/	/	/
Cc1cc(Sc2nc(N)ncc2[N+](=O)[O-])ncn1	/	0%	18µM*	-3%	-22%	-6%[10.4 µM]	?	1%	15%	0%
COc1nc(N/N=C/c2ccc(-c3ccccc3[N+](=O)[O-])o2)nc(N2CCOCC2)n1	9%	-1%	4.5µM*	9%	-24%	-33%[38.3 µM]	-7%	?	?	40µM*
Cc1cc(C)n2nc(SCC(=O)NC3CCCCC3)nc2n1	-11%	1%	/	-5%	-12%	/	/	/	/	/
O=C(O)c1cccnc1C(=O)O	-1%	-2%	0.63µM*	-3%	-10%	9%[38.3 µM]	-3%	-6%	-6%	-5%

High-throughput results from PubChem.
